Sampled rows, rich in hits. Any-hit rate of the full collection: about 4.1%.
DAX1 inh-1: NR0B1 (DAX1) inhibition. P51843. HEK293 Gal4-DAX1 luciferase reporter, luminescence. inhibition, % at 6.75 µM. 340,000 compounds, 0.99% hits. AID 504766;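 active = inhibition above the mean over all tested compounds plus 3 SD, cut at about 4.2% in these data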;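 note: 0% = DAX1-transfected cells with DMSO and 100% = empty-vector control cells with DMSO; inhibition shows as a rise in luminescence from relieved DAX1 repression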
Target sequence (P51843 207-470 limits assumed): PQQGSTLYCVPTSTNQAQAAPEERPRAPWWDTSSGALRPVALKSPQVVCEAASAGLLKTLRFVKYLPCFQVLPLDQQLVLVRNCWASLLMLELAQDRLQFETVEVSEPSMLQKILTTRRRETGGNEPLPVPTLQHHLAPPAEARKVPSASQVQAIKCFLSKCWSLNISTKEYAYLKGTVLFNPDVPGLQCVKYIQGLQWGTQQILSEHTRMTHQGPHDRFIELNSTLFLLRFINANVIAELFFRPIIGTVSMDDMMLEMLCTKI
hcDAF-12 act: activates DAF-12 receptor from parasite H. contortus; HEK293 hcDAF-12 lit1-tk-luc reporter, luminescence; 0% DMSO, 100% Δ7-dafachronic acid; 370,000 compounds, 1.4% hits; activation, % at 6.8 µM;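 active = activation above the mean of all tested compounds plus 3 SD, cut at about 5.5% in these data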;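 note: 100% = response to 3 µM Δ7-dafachronic acid high control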
DAX1 inh-2: inhibitors of DAX1 repression of SF-1 activated StAR promoter | HEK293T StAR-luciferase reporter, SF-1/DAX-1 repression relief | inhibition, % at 6.8 µM | 370,000 compounds, 1.1% hits;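 active = inhibition above the mean over all tested compounds plus 3 SD, cut at about 3.6% in these data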;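 note: 0% = DAX-1 cells with DMSO and 100% = cells lacking DAX-1 with DMSO; higher inhibition means more luminescence from relief of DAX-1 repression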
hgDAF-12 ag: activates the H. glycines DAF-12 receptor ligand-binding domain; HEK293 GAL4-hgDAF12 UAS-luciferase reporter, agonist luminescence; normalized to butyrate control; activation, % at 6.8 µM; 370,000 compounds, 1.8% hits; AID 687014;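 active = activation above a cutoff set at the mean of all screened compounds plus 3 SD, cut at about 10% in these data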;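 note: 0% = DMSO wells and 100% = sodium butyrate wells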
ssDAF12 agonist: S. stercoralis DAF-12 activation, primary screen | HEK293 ssDAF-12/GRIP1 lit1-tk-luc reporter, luminescence; % of 3 µM dafachronic acid response | activation, % at 6.8 µM | 370,000 compounds, 1% hits;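 active = activation above the mean over all tested compounds plus 3 SD, cut at about 0.9% in these data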;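 note: 0% = DMSO-only wells and 100% = 3 µM delta7-dafachronic acid wells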
LXRb hcDAF ctr: LXR-beta agonism as hcDAF-12 counter-screen; AID 743027; HEK293 Gal4-LXR tk-luc reporter, luminescence, 24 h; normalized: DMSO 0%, positive control 100%; activation, % at 6.8 µM; shares compounds with hcDAF-12 act; 3,400 tested, under 10 active;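 active = mean percent activation of the reporter above a cutoff set as the average over tested compounds plus their standard deviation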
hcDAF12 conf: hcDAF-12 agonism, confirmation assay; activation, % at 6.8 µM; 3,400 compounds, 61% hits; shares compounds with hcDAF-12 act; HEK293 hcDAF-12 lit1-tk-luc reporter, luminescence; % of Δ7-dafachronic acid response;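 active = mean activation across triplicate tests above the threshold derived from the earlier primary screen, cut at about 5.5% in these data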;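 note: 0% = DMSO only wells and 100% = 3 µM Δ7-dafachronic acid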
hgDAF12 conf: confirmation of H. glycines DAF-12 agonists | shares compounds with hgDAF-12 ag | HEK293 GAL4-hgDAF12 luciferase reporter, agonist mode; percent of butyrate response | activation, % at 6.8 µM | 3,300 compounds, 80% hits;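 active = mean activation over triplicate wells above the hit cutoff derived from the earlier primary screen, cut at about 11% in these data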;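 note: 0% = DMSO low control and 100% = 2 mM sodium butyrate high control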
LXRb DAF12 ctr: activates human LXR-beta, counter-screen for DAF-12 agonists; shares compounds with hgDAF-12 ag; HEK293 Gal4-LXR luciferase reporter, 24 h; activation, % at 6.8 µM; 3,300 tested, under 10 active; AID 743051;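 active = mean activation of the triplicate above a set limit carried over from the primary screen, none filed active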
Active calls of the source: *; . = no result shown.

SMILES	DAX1 inh-1	hcDAF-12 act	DAX1 inh-2	hgDAF-12 ag	ssDAF12 agonist	LXRb hcDAF ctr	hcDAF12 conf	others
O=C(Nc1cc2ccccc2oc1=O)c1ccccc1	.	11*	2	15*	0	1	9.2*	hgDAF12 conf=5;LXRb DAF12 ctr=1
Cc1cc(C(=O)CSc2nnc(-c3ccccc3F)o2)c(C)n1Cc1cccs1	-2	1	0	0	-1	.	.
C/C(=N\Nc1ccc(C#N)cc1[N+](=O)[O-])c1ccc(O)cc1	1	1	1	0	-1	.	.
COc1ccc(/C=C(\C#N)C(=O)OCC(=O)NC(C)c2ccccc2)cc1 (stereo not given)	-2	-1	0	-1	-1	.	.
O=C(N/N=C/c1ccc(Br)s1)c1ccco1	1	1	0	8	-1	.	.
C/C(=N/O)c1ccccn1	3	-2	-1	-2	-1	.	.
O=C(O)c1cc(Cl)c2ccccc2c1O	0	6.9*	0	6	0	0	3
COC1=C/C(=C/c2c(O)c(C#N)c3ccccn23)C=CC1=O	4	11*	2	14*	0.9*	0	4	hgDAF12 conf=11*;LXRb DAF12 ctr=0
COc1ccc(S(=O)(=O)N2CCN(C(=O)C3COc4ccccc4O3)CC2)cc1 (stereo not given)	0	-1	-1	-1	-1	.	.
Cc1occc1C(=O)Nc1cccc2ccccc12	4	6.7*	3.8*	17*	1.1*	1	5.9*	hgDAF12 conf=21*;LXRb DAF12 ctr=1
Cn1cccc1C(=O)C(=O)Nc1cc(Cl)cc(Cl)c1	0	-1	1	4	0	.	.
O=C(NCCc1ccc(Cl)cc1)c1cccs1	1	0	2	8	-1	.	.
Cc1cc(C)nc(Nc2nc3ccccc3s2)n1	1	14*	4.5*	17*	0	2	15*	hgDAF12 conf=19*;LXRb DAF12 ctr=1
O=C1CCC2(CCCCC2)N1CCCO	.	0	-1	-3	0	.	.
O/N=C/c1ccc(OCc2ccccc2F)c(Cl)c1	2	6.7*	2	19*	0	1	5	hgDAF12 conf=17*;LXRb DAF12 ctr=1
CCOC(=O)/C(=N\Nc1ncnc2ccccc12)c1ccc(C)cc1	0	19*	2	21*	2.5*	2	19*	hgDAF12 conf=20*;LXRb DAF12 ctr=1
Cc1csc(NC(=O)c2ccc3ccccc3n2)n1	1	21*	3	18*	4.1*	2	16*	hgDAF12 conf=26*;LXRb DAF12 ctr=1
COc1ccc2c(c1)CCc1c-2n[nH]c1C(=O)NCCC(C)C	2	6.8*	4.0*	15*	0	1	4	hgDAF12 conf=17*;LXRb DAF12 ctr=1
CCN(CC)c1ccc(C(=O)Nc2cccc(F)c2)cc1	1	7.2*	2	15*	0	1	4	hgDAF12 conf=19*;LXRb DAF12 ctr=1
COc1ccccc1NC(=O)c1cc2ccccc2o1	3	16*	2	14*	1.9*	1	15*	hgDAF12 conf=22*;LXRb DAF12 ctr=1
Cc1ccc(-n2ncc(C(=O)NC3CC3)c2C2CCN(C(=O)OC(C)(C)C)CC2)cc1	1	0	0	-1	-1	.	.
CCN(CC)S(=O)(=O)c1ccc(NC(=O)c2cccs2)cc1	1	-1	-1	2	-1	.	.
CN1CCSc2ccc(C(=O)Nc3cccc(F)c3)cc21	7.4*	11*	3.8*	24*	2.0*	1	8.3*	hgDAF12 conf=25*;LXRb DAF12 ctr=1
O=c1c2ccccc2oc2cc(NCCCn3ccnc3)ccc12	1	7.2*	3.7*	14*	1.2*	1	5	hgDAF12 conf=17*;LXRb DAF12 ctr=1
Cc1[nH]c2ccccc2c1N=Nc1cccc(C(=O)O)c1	2	12*	4.2*	14*	2.9*	1	7.6*	hgDAF12 conf=19*;LXRb DAF12 ctr=1
SMILES	DAX1 inh-1	hcDAF-12 act	DAX1 inh-2	hgDAF-12 ag	ssDAF12 agonist	LXRb hcDAF ctr	hcDAF12 conf	others
CN(C)c1ccc(/C=C/c2nc3ccccc3c(=O)[nH]2)cc1	3	6.6*	3	19*	1	2	8.1*	hgDAF12 conf=5;LXRb DAF12 ctr=1
CC(C)CCNC(=O)CSc1nc2c(c(=O)[nH]1)CCC2	.	-1	.	-2	-2	.	.
O=C(Nc1ccc(OC(F)F)cc1)c1ncc(Cl)c(Cl)c1Cl	0	2	0	5	-2	.	.
COC1CCN(C(=O)c2cc(COc3cc(C)ccc3C)on2)CC1	1	-2	0	2	-1	.	.
Cc1ccc(S(=O)(=O)N(C)[C@H]2C[C@H]3c4cc(-c5ccccc5C)ccc4CCN3C[C@H]2[C@H](C)O)cc1	.	-2	0	5	-1	.	.
CSc1nc2ccc(NC(=O)c3ccc(=O)[nH]c3)cc2s1	-2	0	0	0	-1	.	.
Cc1cccc(/C(N)=N/OC(=O)c2cccs2)c1	4	7.9*	3	15*	1.8*	1	5.7*	hgDAF12 conf=17*;LXRb DAF12 ctr=1
COC(=O)[C@]12C[C@H](CC(=O)NCC3CCCCC3)C(=O)N(Cc3cccc4ccccc34)C1=C[C@H](COCc1ccccc1)O[C@@H]2C	.	-1	1	3	0	.	.
Clc1ccc(-c2cnc3cccnn23)cc1	.	3	1	8	0	.	.
NNC(=O)c1cccc(COc2ccccc2Br)c1	-3	7.2*	3	16*	1.2*	1	6.5*	hgDAF12 conf=15*;LXRb DAF12 ctr=1
Cc1cc2nc(-c3ccc(Cl)cc3)c(CC(C)(C)C)n2c(C)c1Br	.	2	-2	4	0	.	.
Cn1c2nc3ccccc3c-2nc2ccccc21	2	8.3*	2	16*	0	0	6.7*	hgDAF12 conf=15*;LXRb DAF12 ctr=0
Cc1nc(N)sc1N=Nc1ccc(Br)cc1	5.4*	8.6*	3.9*	17*	1.5*	1	4	hgDAF12 conf=21*;LXRb DAF12 ctr=1
O=C(Nc1cccc(Cl)c1)c1cnn2cccnc12	2	7.7*	3	17*	0	1	7.5*	hgDAF12 conf=14*;LXRb DAF12 ctr=1
COc1ccccc1C(=O)N1CCN(C(=O)[C@H]2O[C@@H](n3cnc(C(N)=O)n3)[C@H](O)[C@@H]2O)CC1	.	-1	0	-1	0	.	.
O=C(Nc1ccc(OC(F)(F)F)cc1)c1ccc2ccccc2n1	0	7.8*	1	9	1	0	7.7*
Oc1ccccc1-c1cc(-c2cccc(F)c2)n[nH]1	3	21*	4.4*	24*	2.4*	2	16*	hgDAF12 conf=27*;LXRb DAF12 ctr=1

Compound activity: PubChem, The Scripps Research Institute Molecular Screening Center
